We go through eight compounds from PubChem BioAssay (NCI).

Some test systems named below: SK-MEL-2 melanoma; EKVX NSCLC; SN12C renal; UO-31 renal; TK-10 renal; ACHN renal; CAKI-1 renal; A498 renal; CCRF-CEM leukemia; MOLT-4 leukemia; SR leukemia; RPMI-8226 leukemia; OVCAR-8 ovarian; OVCAR-5 ovarian; OVCAR-4 ovarian; SK-OV-3 ovarian; IGROV1 ovarian; OVCAR-3 ovarian; HS 578T breast; NCI/ADR-RES ovarian.
What all share (assay): NCI-60 one-dose screen, 48 h (100 = growth as untreated, 0 = no growth, -100 = all killed)
Common to all, as to conditions: 10 µM unless noted

Compounds without any hit were thinned out: in the full panel of roughly 83,000, 20% have a hit.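 The endpoint reported here, percent growth, reads 100 for growth as untreated, 0 for no net growth and -100 for all cells dead.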 Unmarked numbers belong to inactive results. Calls of active or inactive are those of the source. How the source made its calls: active means growth percent below 10; inactive means the rest.

`Nc1ncc(-c2ccc3ncnc(N4CCc5ccc(Cl)cc54)c3c2)cn1`: the growth is -53.3% (active) with SK-MEL-2 melanoma; 2.36% (active) in the test with EKVX NSCLC; 7.41% (active) in the test on SN12C renal; -21.7% (active) in the test on UO-31 renal; -30.3% (active) in the test on TK-10 renal; 3.09% (active) in the test on ACHN renal. Moreover, the growth is 5.95% (active) with CAKI-1 renal; -55.2% (active) in the test with A498 renal; 4.45% (active) with CCRF-CEM leukemia; -39% (active) in the test with MOLT-4 leukemia; -10.6% (active) with SR leukemia; -35.6% (active) in the test on RPMI-8226 leukemia. In addition, the growth in the test on OVCAR-8 ovarian is 4.28% (active); in the test with OVCAR-5 ovarian, 7.02% (active); in the test with OVCAR-4 ovarian, 2.15% (active); in the test on SK-OV-3 ovarian, -22.2% (active); in the test on IGROV1 ovarian, -47.7% (active); with OVCAR-3 ovarian it was 3.17% (active). For the same compound, the growth was -24.5% (active) with HS 578T breast and 3.68% (active) in the test on NCI/ADR-RES ovarian.

`CCN1CCN(CCOc2ccc(CNc3ccc4nc(CCC5CCCCC5)[nH]c4c3)cc2)CC1`: the growth was -3.49% (active) in the test with SK-MEL-2 melanoma; 71.3% in the test with EKVX NSCLC; 67.8% in the test on SN12C renal; -24.9% (active) in the test on UO-31 renal; 81.2% in the test on TK-10 renal; 40.9% in the test with ACHN renal. In addition, the growth is 0.23% (active) in the test with CAKI-1 renal; 43.9% in the test on A498 renal; 8.27% (active) with CCRF-CEM leukemia; 20% with MOLT-4 leukemia; 31.5% in the test on SR leukemia; -5.5% (active) with RPMI-8226 leukemia. The growth in the test on OVCAR-8 ovarian is 38.2%; in the test with OVCAR-5 ovarian, 58.7%; in the test on OVCAR-4 ovarian, 48.2%; in the test with SK-OV-3 ovarian it was 87.1%; in the test on IGROV1 ovarian, 40.9%; in the test with OVCAR-3 ovarian, 27.8%. Also, the growth with HS 578T breast was 65%; in the test on NCI/ADR-RES ovarian it was 73.5%.

As to `Cc1ccccc1NC(=O)Cn1cc(CN2CCN(c3ccnc4cc(Cl)ccc34)CC2)nn1`, the growth in the test with SK-MEL-2 melanoma is 110%; in the test on EKVX NSCLC it was 97.1%; in the test on SN12C renal it was 94.7%; in the test with UO-31 renal, 71.1%; in the test on TK-10 renal it was 102%; in the test on ACHN renal it was 95%. Besides, the growth with CAKI-1 renal was 80.3%; with A498 renal it was 84.8%; in the test on CCRF-CEM leukemia it was -33.5% (active); with MOLT-4 leukemia, 45.3%; in the test on SR leukemia, 86.8%; in the test on RPMI-8226 leukemia it was 79.7%. Also, the growth is 103% in the test on OVCAR-8 ovarian; 103% in the test with OVCAR-5 ovarian; 94% in the test on OVCAR-4 ovarian; 95.6% in the test on SK-OV-3 ovarian; 99.8% in the test with IGROV1 ovarian; 105% with OVCAR-3 ovarian. The growth in the test with HS 578T breast is 85.5%; in the test on NCI/ADR-RES ovarian it was 99.1%.

Take `COc1ccc(-n2c(=O)n(-c3ccc(-c4nc5ccc(F)cc5s4)cc3)c(=O)c3cccnc32)cc1`: the growth is 103% with SK-MEL-2 melanoma; 91.6% with EKVX NSCLC; 100% with SN12C renal; 75.6% with UO-31 renal; 119% with TK-10 renal; 103% in the test with ACHN renal. For the same compound, the growth in the test with CAKI-1 renal is 85.3%; with A498 renal, 98.2%; with CCRF-CEM leukemia, 102%; with MOLT-4 leukemia, 97.7%; with SR leukemia, 104%; in the test on RPMI-8226 leukemia, 91.6%. Moreover, the growth in the test on OVCAR-8 ovarian was 93.1%; in the test with OVCAR-5 ovarian, 108%; in the test on OVCAR-4 ovarian, 104%; with SK-OV-3 ovarian, 86.6%; in the test with IGROV1 ovarian, 90.5%; in the test with OVCAR-3 ovarian, 106%. The growth is 101% with HS 578T breast and 103% in the test on NCI/ADR-RES ovarian.

For `CN1CCN(Cn2nc(-c3cc(Cl)cc(Cl)c3Cl)oc2=S)CC1`, the growth with SK-MEL-2 melanoma was 95.3%; with EKVX NSCLC, 102%; with SN12C renal, 93.9%; with UO-31 renal, 138%; in the test on TK-10 renal, 110%; in the test with ACHN renal, 98.1%. Besides, the growth is 59.5% in the test with CAKI-1 renal; 95% in the test on A498 renal; 272% with CCRF-CEM leukemia; 122% with MOLT-4 leukemia; 70.4% in the test with SR leukemia; 160% in the test with RPMI-8226 leukemia. In addition, the growth with OVCAR-8 ovarian is 96%; in the test with OVCAR-5 ovarian it was 93.6%; in the test with OVCAR-4 ovarian, 92.8%; in the test with SK-OV-3 ovarian it was 100%; in the test on IGROV1 ovarian, 97.8%; with OVCAR-3 ovarian it was 99.2%. For the same compound, the growth with HS 578T breast is 91.2%; in the test with NCI/ADR-RES ovarian, 99%.

Regarding `Cc1ccc(S(=O)(=O)N(CCC(=O)O)c2ccccc2)cc1`, the growth with SK-MEL-2 melanoma is 109%; with EKVX NSCLC it was 108%; with SN12C renal, 109%; with UO-31 renal it was 106%; with TK-10 renal, 119%; with ACHN renal it was 106%. The growth was 93.9% in the test on CAKI-1 renal; 81.3% in the test on A498 renal; 94.4% in the test on CCRF-CEM leukemia; 106% in the test with MOLT-4 leukemia; 99.3% with SR leukemia; 93.2% in the test on RPMI-8226 leukemia. In addition, the growth with OVCAR-8 ovarian was 101%; with OVCAR-5 ovarian, 111%; in the test with OVCAR-4 ovarian, 114%; in the test with SK-OV-3 ovarian, 105%; in the test with IGROV1 ovarian, 123%; with OVCAR-3 ovarian, 110%. For the same compound, the values for the growth with HS 578T breast and with NCI/ADR-RES ovarian were 121% and 110%, respectively.

With `CC1=C2[C@@H](CC1)[C@]1(C)O[C@@](C(C)C)(C[C@H]1OC(=O)CO)[C@H]2OC(=O)CCCc1ccccc1`, the growth with SK-MEL-2 melanoma was 66.8%; in the test with EKVX NSCLC, 94.1%; in the test on SN12C renal, 54.9%; in the test on UO-31 renal it was 39.6%; in the test with TK-10 renal, 88.4%; in the test with ACHN renal it was 56.7%. For the same compound, the growth was 59.8% in the test on CAKI-1 renal; 59.3% in the test on A498 renal; 31.8% in the test on CCRF-CEM leukemia; 23.5% with MOLT-4 leukemia; 76.1% with SR leukemia; 22.7% in the test with RPMI-8226 leukemia. Besides, the growth in the test with OVCAR-8 ovarian was 35.4%; with OVCAR-5 ovarian, 100%; in the test with OVCAR-4 ovarian, 80%; with SK-OV-3 ovarian, 105%; in the test with IGROV1 ovarian, 62.8%; in the test on OVCAR-3 ovarian, 61.3%. For the same compound, the results for the growth in the test with HS 578T breast and with NCI/ADR-RES ovarian were -4.02% (active) and 44.8%, respectively.

As for `Nc1nc(=O)n([C@H]2CC=C(CO)O2)cc1F`, the growth in the test with SK-MEL-2 melanoma was 102%; in the test with EKVX NSCLC, 110%; with SN12C renal it was 96.8%; in the test on UO-31 renal, 91.5%; in the test on TK-10 renal it was 99.3%; in the test with ACHN renal it was 110%. The growth in the test with CAKI-1 renal is 94.6%; in the test on A498 renal, 75.8%; in the test on CCRF-CEM leukemia, 103%; with MOLT-4 leukemia, 90.5%; in the test with SR leukemia it was 86.1%; with RPMI-8226 leukemia it was 101%. Further, the growth in the test with OVCAR-8 ovarian is 99.7%; with OVCAR-5 ovarian, 89.3%; in the test with OVCAR-4 ovarian, 107%; with SK-OV-3 ovarian, 101%; with IGROV1 ovarian it was 95.2%; with OVCAR-3 ovarian it was 104%. The values for the growth in the test with HS 578T breast and in the test with NCI/ADR-RES ovarian were 83.6% and 104%, respectively.
